Reference: PubChem BioAssay (NCATS)
Results filed as inconclusive are left out. Where a call stands in place of a potency, no number is given. Calls of active or inactive are those of the source. Unless noted, calls follow the shape of the dose curve; as a rule, active = well fitted curve in the direction sought with a large enough effect; inconclusive = small, poorly fitted or top-dose-only effect, or another doubt; inactive = no such curve, though single readings can be large; an effect the other way counts as inactive or inconclusive.

Assays:
[1] = target: Luciferin 4-monooxygenase (Photinus pyralis) (UniProt P08659); test: Biochemical firefly luciferase enzyme assay for NPC (AID 624030); also: nearly all actives have a fitted effect of over 70% in size; also: potency is read from the fitted curve at half-maximal effect
Luciferin 4-monooxygenase (Photinus pyralis), sequence (P08659 whole entry, looked up): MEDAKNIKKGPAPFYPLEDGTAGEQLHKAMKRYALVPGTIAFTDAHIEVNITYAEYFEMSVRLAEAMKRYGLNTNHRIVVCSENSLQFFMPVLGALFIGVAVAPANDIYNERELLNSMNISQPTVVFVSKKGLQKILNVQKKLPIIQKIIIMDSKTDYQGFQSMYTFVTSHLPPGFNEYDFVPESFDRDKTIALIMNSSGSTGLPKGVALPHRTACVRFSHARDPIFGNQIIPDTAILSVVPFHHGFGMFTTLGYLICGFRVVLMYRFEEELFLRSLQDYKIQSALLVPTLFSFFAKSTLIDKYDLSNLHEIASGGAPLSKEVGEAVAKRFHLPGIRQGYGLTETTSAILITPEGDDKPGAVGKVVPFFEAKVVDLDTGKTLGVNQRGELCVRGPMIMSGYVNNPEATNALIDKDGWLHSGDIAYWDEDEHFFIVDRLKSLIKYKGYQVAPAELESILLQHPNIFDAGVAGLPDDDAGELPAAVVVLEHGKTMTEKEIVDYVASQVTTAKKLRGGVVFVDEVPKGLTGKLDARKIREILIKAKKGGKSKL
In short: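 Direct inhibition of firefly luciferase enzyme (10 nM final, 50 mM Tris Acetate) assessed by luminescence within 5 minutes. Percent activity scaled between DMSO and PTC124 positive control, with concentration-effect curves classified by fit quality and response.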

[2] = target: Glutaminase kidney isoform, mitochondrial (Homo sapiens) (UniProt O94925); test: qHTS for Inhibitors of Glutaminase (GLS): LOPAC Validation (AID 624146); also: nearly all actives have a fitted effect of over 60% in size; also: potency is read from the fitted curve at half-maximal effect
Glutaminase kidney isoform, mitochondrial (Homo sapiens), sequence (O94925 whole entry, looked up, canonical isoform): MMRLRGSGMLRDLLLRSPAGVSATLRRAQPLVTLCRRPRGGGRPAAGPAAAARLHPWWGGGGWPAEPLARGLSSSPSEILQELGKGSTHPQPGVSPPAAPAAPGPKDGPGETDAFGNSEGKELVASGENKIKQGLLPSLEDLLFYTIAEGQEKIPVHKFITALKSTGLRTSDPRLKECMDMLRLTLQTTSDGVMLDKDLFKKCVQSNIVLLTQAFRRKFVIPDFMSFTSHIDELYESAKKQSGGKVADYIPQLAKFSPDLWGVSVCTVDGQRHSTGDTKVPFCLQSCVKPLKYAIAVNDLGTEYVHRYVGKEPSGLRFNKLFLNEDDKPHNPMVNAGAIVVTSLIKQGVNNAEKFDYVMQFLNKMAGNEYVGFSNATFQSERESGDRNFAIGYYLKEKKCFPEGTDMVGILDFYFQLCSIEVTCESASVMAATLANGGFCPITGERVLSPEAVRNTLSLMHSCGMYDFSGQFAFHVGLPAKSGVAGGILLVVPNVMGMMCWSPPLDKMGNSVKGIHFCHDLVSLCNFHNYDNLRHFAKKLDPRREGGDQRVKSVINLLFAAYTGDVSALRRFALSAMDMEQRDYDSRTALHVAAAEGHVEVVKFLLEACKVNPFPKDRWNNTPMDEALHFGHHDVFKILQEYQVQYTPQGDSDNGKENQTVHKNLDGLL
In short: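 Read-out is an Amplex red fluorescence increase coupled through glutamate oxidase and HRP, measured before and after 30 min room-temperature incubation. hKGA is in 45 mM KH2PO4 (pH 8.2) with 0.02% Tween-20; glutamine added as 1mM solution.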

[3] = qHTS of Trypanosoma Brucei Inhibitors: LOPAC Validation (AID 624147)
In short: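 Luminescent Kinase-Glo Plus end-point after 45 min room-temperature reaction of T. brucei pyruvate kinase started with 130 uM ADP (final). Buffer TEA 50 mM pH 7.2 with KCl, MgCl2, BSA, Tween-20; titration-based qHTS with fitted concentration-effect curves.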

[4] = target: Glucagon-like peptide 1 receptor (Homo sapiens) (UniProt P43220); test: qHTS of GLP-1 Receptor Agonists: LOPAC Validation (AID 624148);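 also: luminescence from a luciferase reporter switched on by cAMP; higher luminescence signal means agonism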
Glucagon-like peptide 1 receptor (Homo sapiens), sequence (P43220 whole entry, looked up): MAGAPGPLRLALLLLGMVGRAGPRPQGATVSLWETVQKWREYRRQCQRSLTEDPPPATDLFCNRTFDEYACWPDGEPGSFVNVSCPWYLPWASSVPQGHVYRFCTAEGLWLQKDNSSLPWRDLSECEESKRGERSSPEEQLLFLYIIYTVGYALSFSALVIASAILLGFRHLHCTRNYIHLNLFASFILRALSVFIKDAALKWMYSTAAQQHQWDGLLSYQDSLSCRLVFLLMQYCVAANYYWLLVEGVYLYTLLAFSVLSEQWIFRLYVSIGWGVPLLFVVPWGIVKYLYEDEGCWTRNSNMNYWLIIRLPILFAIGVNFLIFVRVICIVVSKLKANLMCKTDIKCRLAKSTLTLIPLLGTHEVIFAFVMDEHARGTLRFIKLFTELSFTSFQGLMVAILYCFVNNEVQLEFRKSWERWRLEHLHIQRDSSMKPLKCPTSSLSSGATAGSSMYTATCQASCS
In short: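 Agonism scored as increased luciferase luminescence driven by cAMP in HEK293 clones carrying GLP-1R. Cells settled 12 hours, received compound for 4-6 hr at 37 deg C, 5% CO2, and were read after 12 min detection reagent at RT.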

[5] = qHTS of Nrf2 Activators: LOPAC Validation (AID 624149)
In short: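 Following overnight seeding in 5% FBS OPTI-MEM, AREc32_Fluc cells receive compounds for a 24 hr incubation at 37 deg C with 5% CO2. Steady-Glo is added, and after 30 min at RT luminescence is recorded.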

[6] = HTS Assay for Allosteric Antagonists of the Human D2 Dopamine Receptor: Hit Validation in HTRF (AID 624455);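 also: stable D1 dopamine receptor cell line scored for blocking the D1 response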
In short: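 Validation of hits used D1 receptor stably expressed in cells with HTRF detection of response inhibition; origin screen measured calcium flux following EC80 dopamine in a force-coupled, inducible Hek293 Trex D2 cell line.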

[7] = S16 Schwann cell PMP22 intronic element beta-lactamase assay (AID 624044; calls by dose curve; also: potency is read from the fitted curve at half-maximal effect; nearly all actives have a fitted effect of over 15% in size)
In short: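 Beta-lactamase reporter under a PMP22 intronic regulatory element in stable S16 rat Schwann cells; 24 h compound exposure. 460 nm blue signal normalized between DMSO (0%) and potassium clavulanate, with 535 nm FRET tracking viability; curves classed by r2 and response.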

[8] = Cell Proliferation Assay against the TMD8 Cell Line (AID 651645); conditions: TMD8 DLBCL cell line proliferation/viability; at 46.1 µM (top of the series);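 also: cells exposed to compound for 48 h before reading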
In short: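 500 TMD8 cells/well, RPMI + Glutamax, no phenol red, 5% FBS; cpd added immediately; 48 h, 37C, 5% CO2; CellTiter-Glo, luminescence. Controls: DMSO = 100%, bortezomib 9.2 uM final = 0%.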

[9] = Cell Proliferation Assay against the HBL1 Cell Line (AID 651646); conditions: HBL1 DLBCL cells; at 46.1 µM (top of the series);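 also: cells exposed to compound for 48 h before reading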
In short: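 CellTiter-Glo luminescence after 48 h compound exposure at 37C gives percent activity, with DMSO as 100% and 9.2 uM bortezomib final as 0%. Cells: 500 log-phase HBL1 per well, RPMI plus 5% FBS.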

[10] = Cell Proliferation Assay against the TMD8 Cell Line (Caspase readout at 16 hrs) (AID 651712); conditions: TMD8 lymphoma cells, caspase activation luminescence; also: potency is read from the fitted curve at half-maximal effect
In short: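 Caspase-Glo luminescence measured apoptosis after a 16 h, 37 C compound exposure of TMD8 cells (500 cells/well, 5% FBS RPMI). DMSO set 0% and bortezomib at 9.2 uM final set 100% activity.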

[11] = Cell Proliferation Assay against the TMD8 Cell Line (Caspase readout at 8 hrs) (AID 651713); conditions: TMD8 lymphoma cells, caspase activation luminescence; also: potency is read from the fitted curve at half-maximal effect
In short: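 Luminescent caspase 3/7 assay; TMD8 cells, 8 h treatment at 37C, 5% CO2. Normalisation: DMSO 0%, 9.2 uM bortezomib 100%.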

Compound: CC(C)(C)c1nnc(NS(=O)(=O)c2ccccc2)s1
- Potency [1]: inactive

Compound: CCOC(=O)[C@H](CCc1ccccc1)N[C@@H](C)C(=O)N(CC(=O)O)C1Cc2ccccc2C1
- Potency [1]: inactive

Compound: C[C@@]12CCC[C@H]1[C@@H]1CC[C@H]3C[C@@H](O)CC[C@]3(C)[C@H]1CC2
- Potency [1]: inactive

Compound: CCOC(=O)NNc1ccc(N(CC)CC(C)O)nn1 (stereo unspecified)
- Potency [1]: inactive

Compound: CC(=O)Nc1ccn(C2COC(COC(=O)c3ccccc3)O2)c(=O)n1 (stereo unspecified)
- Potency [1]: inactive

Compound: CCN(CC)CCNC(=O)c1ccc(NS(C)(=O)=O)cc1
- Potency [1]: inactive
- Potency [2]: inactive
- outcome [3]: inactive
- outcome [4]: inactive
- outcome [5]: inactive
- outcome [6]: inactive

Compound: O=C1NC2CCCCN2C12CCN(CCCN1c3ccccc3CCc3ccc(Cl)cc31)CC2 (stereo unspecified)
- Potency [1]: inactive

Compound: CO[C@@]1(NC(=O)CSC[C@@H](N)C(=O)O)C(=O)N2C(C(=O)O)=C(CSc3nnnn3C)CS[C@@H]21
- Potency [1]: inactive

Compound: Nc1ncnc2n[nH]c(Nc3ccc(F)cc3)c12
- Potency [2]: 10 µM (active)
- outcome [3]: inactive
- outcome [4]: inactive
- outcome [5]: inactive
- outcome [6]: inactive

Compound: OC1(c2ccc(Cl)c(C(F)(F)F)c2)CCN(CCCC(c2ccc(F)cc2)c2ccc(F)cc2)CC1
- Potency [1]: inactive

Compound: CC(C(=O)O)c1ccc(/C=C2\CCCCC2=O)cc1 (stereo unspecified)
- Potency [1]: 16.1 µM (active)

Compound: CCOC(=O)OCC/C(SC(=O)OCC)=C(\C)N(C=O)Cc1cnc(C)nc1N
- Potency [1]: inactive

Compound: NCC(=O)O
- Potency [1]: inactive

Compound: Clc1ccc2c(c1)N=C(N1CCNCC1)c1ccccc1N2
- Potency [2]: inactive
- outcome [3]: inactive
- outcome [4]: inactive
- outcome [5]: inactive
- outcome [6]: inactive

Compound: O=C(CCCCCCCCC#CI)Oc1ccccc1
- Potency [1]: inactive

Compound: Cc1nn(-c2ccccc2)c(C)c1/C=N/N1CCN(Cc2ccccc2)CC1
- Potency [2]: inactive
- outcome [3]: inactive
- outcome [4]: inactive
- outcome [5]: inactive
- outcome [6]: inactive

Compound: Nc1c[n+](N2CCOCC2)no1
- Potency [1]: inactive

Compound: COc1cc(C(=O)NC2CCCNC2)cc(OC)c1OC (stereo unspecified)
- Potency [1]: inactive

Compound: CCCCCCCCCCCCCC[N+](C)(C)C
- Potency [7]: 25.1 µM (active)

Compound: C[C@@H](O[C@H]1OCCN(Cc2n[nH]c(=O)[nH]2)[C@H]1c1ccc(F)cc1)c1cc(C(F)(F)F)cc(C(F)(F)F)c1
- viability (% of control) [8]: 8.07%
- viability, percent of control [9]: 8.93%
- Potency [10]: 11.8 µM (active)
- Potency [11]: 33.2 µM (active)

Compound: CC(=O)Oc1ccc(C2(c3ccc(OC(C)=O)cc3)Oc3ccccc3NC2=O)cc1
- Potency [1]: inactive

Compound: C[C@H](CN1CCCC1)C(=O)c1ccc(C(F)(F)F)cc1
- Potency [1]: inactive

Compound: CN(CC1(C)CCCO1)S(=O)(=O)c1ccc(Cl)c(S(N)(=O)=O)c1 (stereo unspecified)
- Potency [1]: inactive

Compound: O=C1NC(=O)/C(=C/c2ccc3c(c2)OC(F)(F)O3)S1
- Potency [2]: inactive
- outcome [3]: inactive
- outcome [4]: inactive
- outcome [5]: inactive
- outcome [6]: inactive

Compound: CC1CN(c2cc3c(cc2F)c(=O)c(C(=O)O)cn3-c2ccc(F)cc2F)CCN1 (stereo unspecified)
- Potency [1]: inactive

Compound: CC(=O)OCC(=O)[C@@]1(O)[C@H](OC(C)=O)C[C@H]2[C@@H]3CCC4=CC(=O)C=C[C@]4(C)[C@@]3(F)[C@@H](O)C[C@@]21C
- Potency [1]: inactive

Compound: CN=C(N)NC(=O)Nc1c(C)cccc1C
- Potency [1]: inactive

Compound: N[C@@H](Cn1ccc(=O)c(O)c1)C(=O)O
- outcome [3]: inactive
- outcome [4]: inactive
- outcome [5]: inactive
- outcome [6]: inactive

Compound: O=C(OCC1(COC(=O)c2cccnc2)CCCC(COC(=O)c2cccnc2)(COC(=O)c2cccnc2)C1O)c1cccnc1
- Potency [1]: inactive

Compound: CO/N=C(/C(=O)N[C@@H]1C(=O)N2C(C(=O)[O-])=C(C[n+]3ccn4ncccc43)CS[C@H]12)c1nsc(N)n1
- Potency [1]: inactive

Compound: COC(=O)C1=CO[C@@H](O)[C@@H]2C(CO)=CC[C@H]12
- Potency [2]: inactive
- outcome [3]: inactive
- outcome [4]: inactive
- outcome [5]: inactive
- outcome [6]: inactive

Compound: CN(C(=O)C(Cl)Cl)c1ccc(OC(=O)c2ccco2)cc1
- Potency [1]: inactive

Compound: O=C1CC[C@H](C(=O)N2CCCCC2)N1
- Potency [1]: inactive

Compound: CCCc1c2oc(C(=O)O)cc(=O)c2cc2c(=O)cc(C(=O)O)n(CC)c12
- Potency [1]: inactive

Compound: Cc1ccc(/C=N/n2c(-c3ccccc3)csc2=S)cc1
- Potency [1]: inactive

Compound: CC[N+]1(CC)CCC(=C(c2ccccc2)c2ccccc2)C1C (stereo unspecified)
- Potency [1]: inactive

Compound: CC(C(O)c1ccccc1)N(C)CCOC(c1ccccc1)c1ccccc1 (stereo unspecified)
- Potency [1]: inactive

Compound: O=C(CCCCC(=O)Nc1c(I)cc(I)c(C(=O)O)c1I)Nc1c(I)cc(I)c(C(=O)O)c1I
- Potency [1]: inactive

Compound: O=C(O)CCC(=O)OC[C@@H](NC(=O)C(Cl)Cl)[C@H](O)c1ccc([N+](=O)[O-])cc1
- Potency [1]: inactive

Compound: CC(NN)c1ccccc1 (stereo unspecified)
- Potency [1]: inactive
